Assay in all cases: yeast three-hybrid, YBZ-1, SC-Leu-His + 0.5 mM 3-AT, 4 days
What all share (settings): tags: N-Gal4 AD-HA kept; label: inside an RPR1-promoter hybrid RNA with tandem MS2 sites; ssRNA

One assay has as its target PUM1 PUF domain R4-NPA (Homo sapiens, UniProt Q14671 828-1176, H972P;Q975A). The essentials:
(§1)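 Each repeat of the Pumilio-1 PUF domain was randomized at its three base-contacting residues, and these libraries were co-expressed from a centromeric plasmid with matching RNA elements in strain YBZ-1. After four days on SC-Leu (input) or SC-Leu-His + 0.5 mM 3-AT (selection), the repeat regions were PCR-amplified and Illumina-sequenced. The interaction score compares variant frequency between input and selection as a log change, computed in log2 with a pseudocount of 1 for absent variants.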

In another assay the target is PUM1 PUF domain R4-DWG (Homo sapiens, UniProt Q14671 828-1176, N971D;H972W;Q975G). The essentials: as §1
The target of a further assay is PUM1 PUF domain R1-KLR (Homo sapiens, UniProt Q14671 828-1176, S863K;R864L;Q867R). In short, it runs like this:
as §1

In another assay the target is PUM1 PUF domain R1-KRY (Homo sapiens, UniProt Q14671 828-1176, S863K;Q867Y). The essentials: as §1
The target in another assay is PUM1 PUF domain R1-RYQ (Homo sapiens, UniProt Q14671 828-1176, S863R;R864Y). The essentials: as §1
A further assay concerns the target PUM1 PUF domain R2-LWQ (Homo sapiens, UniProt Q14671 828-1176, N899L;Y900W). The essentials: as §1
The target of a further assay is PUM1 PUF domain R1-GWE (Homo sapiens, UniProt Q14671 828-1176, S863G;R864W;Q867E). In short, it runs like this: as §1
The target in the next assay is PUM1 PUF domain R3-TRH (Homo sapiens, UniProt Q14671 828-1176, C935T;Q939H). The essentials: as §1
The target in the next assay is PUM1 PUF domain R3-VFF (Homo sapiens, UniProt Q14671 828-1176, C935V;R936F;Q939F). In short, it runs like this:
as §1

The next assay concerns the target PUM1 PUF domain R3-EHG (Homo sapiens, UniProt Q14671 828-1176, C935E;R936H;Q939G). In short, it runs like this:
as §1

A further assay has as its target PUM1 PUF domain R3-RTV (Homo sapiens, UniProt Q14671 828-1176, C935R;R936T;Q939V). In short, it runs like this: as §1

Sequence of PUM1 PUF domain R4-NPA (Q14671 828-1176 H972P/Q975A): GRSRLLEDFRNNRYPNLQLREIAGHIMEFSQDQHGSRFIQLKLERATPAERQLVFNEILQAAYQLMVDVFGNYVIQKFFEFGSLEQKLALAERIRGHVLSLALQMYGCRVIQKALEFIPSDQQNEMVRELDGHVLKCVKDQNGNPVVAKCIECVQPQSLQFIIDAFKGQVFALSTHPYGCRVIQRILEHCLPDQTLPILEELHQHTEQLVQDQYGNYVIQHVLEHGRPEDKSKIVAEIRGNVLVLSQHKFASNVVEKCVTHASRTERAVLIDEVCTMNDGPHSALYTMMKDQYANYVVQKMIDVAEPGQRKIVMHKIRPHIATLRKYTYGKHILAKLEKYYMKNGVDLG

For the sequence “GGCUAGAACUAGUGGAUCCCCCGGCGCCCGGCGGCUCGAGCCCGGGUAAGUGUACAUAGUCUGCAUGCCGCCGGGCGCCAUGCCUGCAGGUCGACUCUAGAAAACAUG”, the binding signal with PUM1 PUF domain R4-NPA is 0.72 log2 enrichment (interaction score); with PUM1 PUF domain R4-DWG, 2.61 log2 enrichment (interaction score).
As to “GGCUAGAACUAGUGGAUCCCCCGGCGCCCGGCGGCUCGAGCCCGGGUAAGUGUAAAUUGUCUGCAUGCCGCCGGGCGCCAUGCCUGCAGGUCGACUCUAGAAAACAUG”, the binding signal with PUM1 PUF domain R1-KLR was 4.29 log2 enrichment (interaction score); with PUM1 PUF domain R1-KRY, 3.65 log2 enrichment (interaction score); with PUM1 PUF domain R1-RYQ, 4.14 log2 enrichment (interaction score).
In the case of “GGCUAGAACUAGUGGAUCCCCCGGCGCCCGGCGGCUCGAGCCCGGGUAAGUGUAAAAAGUCUGCAUGCCGCCGGGCGCCAUGCCUGCAGGUCGACUCUAGAAAACAUG”, the binding signal with PUM1 PUF domain R2-LWQ is 8.53 log2 enrichment (interaction score).
In the case of “GGCUAGAACUAGUGGAUCCCCCGGCGCCCGGCGGCUCGAGCCCGGGUAAGUGUAAAUGGUCUGCAUGCCGCCGGGCGCCAUGCCUGCAGGUCGACUCUAGAAAACAUG”, the binding signal with PUM1 PUF domain R1-GWE was 2.61 log2 enrichment (interaction score).
For the sequence “GGCUAGAACUAGUGGAUCCCCCGGCGCCCGGCGGCUCGAGCCCGGGUAAGUGUAAUUAGUCUGCAUGCCGCCGGGCGCCAUGCCUGCAGGUCGACUCUAGAAAACAUG”, the binding signal is 1.56 log2 enrichment (interaction score) in the assay with PUM1 PUF domain R3-TRH, 4.71 log2 enrichment (interaction score) with PUM1 PUF domain R3-VFF, 5.05 log2 enrichment (interaction score) with PUM1 PUF domain R3-EHG and 2.72 log2 enrichment (interaction score) in the assay with PUM1 PUF domain R3-RTV.

(Values after paper PMC8384837, “Expanding the binding specificity for RNA recognition by a PUF domain”.)
